The entries come from a sample that favours hits as a whole.
ERK EGF inh = qHTS Assay for Inhibitors of the ERK Signaling Pathway using a Homogeneous Screening Assay; Stimulation with EGF; 130,000 compounds, 0.41% hits; Potency, µM (doses to about 11.5 µM), for inactives: top-dose activity change, negative = inhibition, most hits filed as inhibitors; HEK293-V1b, EGF-stimulated phospho-ERK AlphaScreen;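 also: potency is read from the fitted curve at half-maximal effect; plate controls were stimulated vehicle wells for no effect and unstimulated vehicle basal for full effect; nearly all actives have a fitted effect of over 55% in size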
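In this qHTS, HEK293 cells with stable type-1 vasopressin (V1b) receptor were exposed to compound at 37C for 30 min, stimulated 5 min with EGF at 25 nM, lysed, and probed for phospho-ERK by AlphaScreen.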
pERK EGF inh = Confirmation Concentration-Response Assay for Inhibitors of the ERK Signaling Pathway using a Homogeneous Screening Assay; Stimulation with EGF; shares compounds with ERK EGF inh; Potency, µM (highest dose often 57.5 µM), inactives show at the highest dose activity change, negative = inhibition, actives largely listed as inhibitors; 60 compounds, 60% hits; HEK293 EGF-stimulated ERK phosphorylation, AlphaScreen
c-Raf inh = Assay for Inhibitors of the ERK Signaling Pathway using a Homogeneous Screening Assay: c-Raf Inhibition. shares compounds with ERK EGF inh. c-Raf kinase inhibition, homogeneous biochemical assay. activity change, negative = inhibition, % at 76.9 µM. 70 tested, under 10 active
MEK1 kinase inh = Assay for Inhibitors of the ERK Signaling Pathway using a Homogeneous Screening Assay: MEK Inhibition | shares compounds with ERK EGF inh | homogeneous MEK kinase activity assay, ERK pathway | Potency, µM (doses to about 76.9 µM), inactives show at the highest dose activity change, negative = inhibition, hits mostly inhibitors | 70 tested, under 10 active | AID 1732, 2009
Target sequence (Q02750 whole entry, looked up): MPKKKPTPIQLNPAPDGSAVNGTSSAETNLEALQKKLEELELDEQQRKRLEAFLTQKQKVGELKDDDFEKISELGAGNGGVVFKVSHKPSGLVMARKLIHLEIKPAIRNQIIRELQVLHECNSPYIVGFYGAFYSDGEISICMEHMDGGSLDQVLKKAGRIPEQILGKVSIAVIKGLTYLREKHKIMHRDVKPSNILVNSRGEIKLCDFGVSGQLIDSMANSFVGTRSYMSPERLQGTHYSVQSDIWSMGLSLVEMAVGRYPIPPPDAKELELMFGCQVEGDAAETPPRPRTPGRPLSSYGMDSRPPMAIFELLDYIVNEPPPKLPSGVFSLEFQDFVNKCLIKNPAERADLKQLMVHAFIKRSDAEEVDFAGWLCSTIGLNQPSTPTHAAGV
Active calls of the source: *; ? = inconclusive; . = not tested or not shown; [ ] = remark or other dose. Calls follow the shape of the dose curve; as a rule, active = well fitted curve in the direction sought with a large enough effect; inconclusive = small, poorly fitted or top-dose-only effect, or another doubt; inactive = no such curve, though single readings can be large; an effect the other way counts as inactive or inconclusive.

SMILES | ERK EGF inh | others
CNc1cccc2c1C(=O)c1ccccc1C2=O | 10µM* | pERK EGF inh=14µM*;c-Raf inh=-9;MEK1 kinase inh=-19%
CCN1/C(=C2\C(=O)N(C)C(=S)N2C)C=Cc2cc(OC)ccc21 | 2%
CC(=O)CCOC1CCCCO1 (stereo not given) | 1%
COc1cccc(C(=O)Oc2ccccc2/C=C\C(=O)c2cc3ccccc3o2)c1 | 17%
O=C(Nc1ccccc1)N1CCC2(CC1)CCN(C(=O)c1csnn1)CC2 | -5%
COc1ccc(N=C2C(=Nc3ccc(OC)cc3)N(c3ccc(OC)cc3)C(=S)N2c2ccccc2)cc1 | . | pERK EGF inh=8.9µM*;c-Raf inh=-6;MEK1 kinase inh=-10%
CCC1=C2CC[C@H]3C(=O)NC(=O)[C@H]3[C@H]2[C@@]2(Cc3ccccc3)C(=NCC3CC3)OC(=O)N2C1=O | 3%
O=[N+]([O-])c1ccc(O)c(Nc2ncnc3ccccc23)c1 | -16%
Cc1[nH]c2ccccc2c1N=Nc1ccc(F)cc1 | 2%
O=C(c1cnccn1)N1CCC2(CCCN(c3cccc(-c4ccccc4)c3)C2)CC1 | 21%
CC(C)Oc1ccc2c(=O)c3cc(C(=O)O)ccc3oc2c1 | -11%
CCN(CC)c1ccc(/C=N/N=C(c2ccccc2)c2ccccc2)c(O)c1 | 3%
COc1ccccc1NS(=O)(=O)c1cccc(C(=O)N/N=C/c2c(C)nn(-c3ccccc3)c2N2CCCC2)c1 | 5%
Cc1ccc(C)n1-c1ccccc1N1CCCCC1 | -2%
COC(=O)[C@H](COC(C)(C)C)NC(=O)O[C@@H]1C(=O)c2cc(OC)ccc2O[C@H]1c1cccc(OC)c1 | -10%
CCN(CC)CCCCn1c(-c2ccccc2)nc2c(NCc3ccccc3)nc(C)nc21 | 3%
COc1ccccc1NS(=O)(=O)c1ccc(OC)c([N+](=O)[O-])c1 | 1%
COc1ccc([N+](=O)[O-])cc1Nc1ncnc2ccccc12 | -3%
CCN(CC)CCCCn1c(-c2ccccc2)nc2c(NCCOC)nc(C)nc21 | -2%
O=C(/C=C/c1ccc(Cl)cc1Cl)NC(=S)Nc1ccc(CN2CCOCC2)cc1 | 3%
COc1ccc(C(=O)N2CCC3(CC2)CN(Cc2ccc(C#N)cc2)C3)cc1 | -9%
O=C(c1ccc(CSc2nc3ccncc3[nH]2)cc1)N1CCCCCC1 | -6%[57.5 µM]
O=[N+]([O-])c1ccccc1N/N=C/c1cccc(O)c1O | 2%[57.5 µM]
CS(=O)(=O)Nc1cccc(-c2ccc3ncnc(Nc4ccc(F)cc4)c3c2)c1 | 1.1µM* | pERK EGF inh=1.4µM*;c-Raf inh=-36;MEK1 kinase inh=18%
COc1ccc(N2C(=O)/C(=C3/C=CC=CN3C)SC2=S)cc1 | -2%
SMILES | ERK EGF inh | others
COCC(=O)N1CCC2(CC1)CN(C(c1ccccc1)c1ccccc1)C2 | -6%
Cc1ccc(O)c(N=Nc2ccc(S(=O)(=O)N3CCOCC3)cc2)c1 | 9%
CCOC(=O)CNC(=O)O[C@@H]1C(=O)c2cc(Br)ccc2O[C@H]1c1cccc(OC)c1 | 5%
CN1CC[C@@]2(CCCN(C(=O)c3cccc(F)c3)C2)C1 | 7%
COCCNC(=O)[C@H](C)/C=C(\c1cccnc1)C(NC(=O)OCc1ccccc1)c1ccc(C(=O)OC)cc1 (stereo not given in full) | -1%
C=CCOC(=O)C1=C(C)NC(C)=C(C(=O)OCC=C)C1c1ccco1 | 3%[57.5 µM]
O=C(Nc1ccc2cn[nH]c2c1)c1ccccc1F | 2%
Cc1cccc(NC(c2ccc(C)s2)c2ccc3ccc(C)nc3c2O)n1 (stereo not given) | 9%
Cc1ccc(Nc2ncnc3sc(C)c(C)c23)cc1C | . | pERK EGF inh=11µM*;c-Raf inh=?;MEK1 kinase inh=-1%
Cc1nn(-c2ccccc2)c(N2CCCC2)c1/C=N/Nc1ccc(S(=O)(=O)Nc2ccccc2)cc1[N+](=O)[O-] | 4%
COc1ccc(Oc2ncc3nc(C)c(=O)n(Cc4ccc(F)cc4)c3n2)cc1 | 1%
CCCCC/C=C\C\C=C/C=C/C=C/[C@@H](SCC(NC(=O)CCC(N)C(=O)O)C(=O)NCC(=O)O)[C@@H](O)CCCC(=O)O (stereo not given in full) | -18%
O=S(=O)(c1ccccc1)N1CCC[C@@]2(CCN(Cc3cc(C(F)(F)F)cc(C(F)(F)F)c3)C2)C1 | 9%
